# Experimental data published in PubChem BioAssay (NCI).
# Compounds without any hit were thinned out: in the full panel of roughly 79,000, 15% have a hit. A number with no mark means an inactive call. Activity calls are given as the source filed them. Rule as the data show it: active = growth inhibition above about 70%; inactive = the rest.
# Columns and labels:
# [1] = NCI Yeast Anticancer Drug Screen. Data for the rad50 strain (AID 155);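 also: 0% = growth of vehicle-only cultures of the same strain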; settings: S. cerevisiae rad50 strain growth inhibition; at 50.0 µM; active compounds read high
# In short: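 Genetically altered yeast (DNA repair pathway); compound treatment; growth inhibition vs vehicle ctrl.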
# [2] = NCI Yeast Anticancer Drug Screen. Data for the mec2-1 strain (AID 157); settings: S. cerevisiae mec2-1 strain, at 50.0 µM, active compounds read high
# In short: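 Compounds were applied to mec2-1 yeast cells. Their growth was then compared with that of vehicle-treated cultures to give growth inhibition.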
# [3] = NCI Yeast Anticancer Drug Screen. Data for the sgs1 mgt1 strain (AID 161);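 also: 0% = growth of cultures given vehicle only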; settings: S. cerevisiae sgs1 mgt1 strain, at 50.0 µM, active compounds read high
# In short: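 Percent growth inhibition was derived by comparing compound-exposed mutant yeast with vehicle-exposed cultures. The strain carries alterations in DNA damage repair.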
# [4] = NCI Yeast Anticancer Drug Screen. Data for the cln2 rad14 strain (AID 165);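 also: 0% = growth equal to vehicle treated cultures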; settings: S. cerevisiae cln2 rad14 strain, at 50.0 µM, active compounds read high
# In short: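 Strain: cln2 rad14 yeast, altered in cell cycle control and DNA damage repair. Read-out: growth inhibition vs vehicle.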
# [5] = NCI Yeast Anticancer Drug Screen. Data for the bub3 strain (AID 167); settings: S. cerevisiae bub3 mutant strain, at 50.0 µM, active compounds read high
# In short: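 Yeast carrying a defined mutation is treated with each compound, and growth is compared with that of vehicle-exposed cells to give inhibition.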
# [6] = NCI Yeast Anticancer Drug Screen. Data for the mlh1 rad18 strain (AID 175); settings: S. cerevisiae mlh1 rad18 strain growth inhibition; at 50.0 µM; active compounds read high
# In short: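 A repair-deficient yeast strain is exposed to test compound, and growth is scored relative to vehicle-treated controls.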
Compound,growth inhibition [1],growth inhibition [2],growth inhibition [3],growth inhibition [4],growth inhibition [5],growth inhibition [6]
Cc1cccc(C)n1,-1.85%,-22.1%,-3.15%,-1.85%,-6.55%,-21.4%
CC(=O)OC/C(=C/C#N)C1CCC2C3CCC4CC(OC(C)=O)CCC4(C)C3CCC12C (configuration not stated),47%,30.7%,45.5%,40%,21.5%,57.5%
COc1cc(CO)c(CO)cc1OC,-5.05%,-3.2%,-5.65%,-10.8%,4%,-8.95%
OCc1c(CO)c(C(F)(F)F)n2c1CCC2,9.9%,-4.1%,9.15%,-14.3%,9.65%,2.55%
NS(=O)(=O)c1ccc(NO)cc1,-16.1%,-7.45%,6.3%,-15.2%,6.9%,9.85%
O=C(O)C(CCl)(CCl)CCl,19.4%,1.3%,1.05%,17.6%,13.8%,15.2%
c1ccc(CCN2CCCCCCCC2)nc1,1.35%,7.9%,-4.35%,-23.2%,-8.95%,-0.35%
CC1(C)CC(=O)N(Nc2ccccc2)C1=O,-8.55%,-7.6%,-8.8%,-7.35%,-12.7%,-13.7%
NC(=O)CNC(=O)C(CO)NC(=O)OCc1ccccc1 (configuration not stated),2.35%,-10%,10.7%,-6.2%,-11.1%,0.3%
CC1=CC[N+](C)(C)C(C(N)=O)C1 (configuration not stated),-5%,-12.8%,-17.2%,9.95%,20.9%,-18.1%
CC1c2ccccc2CC(CCN(C)C)c2ccccc21 (configuration not stated),8.1%,-12.8%,34%,13.4%,28.6%,-20.3%
Cc1csc(C)[n+]1CC(=O)c1ccccc1,-10%,-5.45%,-8.4%,-20.2%,-6.1%,-29.1%
CCCCn1c2nc3ccccc3c-2nc2cc(OC)c(OC)cc21,26.1%,15.3%,14.6%,5.5%,12.2%,35.1%
c1ccc2c(c1)nc(NC1CCCC1)c1[nH]c(C3CCCC3)nc12,-26.1%,-36.6%,-56.9%,-10.3%,-29.2%,-50%
Cc1cn(C2CC(N)C(C(=O)NCC(=O)O)O2)c(=O)[nH]c1=O (configuration not stated),-19.9%,-54.5%,-0.6%,2.65%,-40.1%,-26.1%
Cc1cccc(C)c1NC(=S)NC=C(C(N)=O)C(N)=O,-26.1%,-23.6%,12.7%,3.1%,-14.4%,10.6%
CON(C)S(=O)(=O)c1ccc(Cl)cc1,7.75%,-9.5%,-4.15%,-18.9%,-2.25%,-6.2%
CC(=O)CCC(=O)OCc1ccccc1,35.1%,7.75%,1.3%,10.3%,-3%,4.2%
CNc1c2c(nc3ccccc13)CCCC2,1.95%,-10.3%,-10.1%,-44.4%,15.1%,-19.2%
O=S(=O)(CS(=O)(=O)c1ccccc1Br)c1ccccc1Br,-7.65%,30.3%,-16%,13%,1.95%,6.95%
COc1ccc(OC)c(NC(=O)Nc2cc(Cl)ccc2C)c1,4.25%,0.65%,-2.3%,-6.1%,19.2%,4.8%

Compound,growth inhibition [1],growth inhibition [2],growth inhibition [3],growth inhibition [4],growth inhibition [5],growth inhibition [6]
CCOCCOCCOCOCCOCCOCC,17.2%,-25.2%,8.4%,7.25%,25.9%,-4%
CCn1cc2c(=O)n3ncn(-c4ccc(Br)cc4)c3nc2n1,-8.05%,9.75%,3.2%,-16.4%,-28.8%,-12.2%
NC1=NN(S(=O)(=O)c2ccc(Cl)cc2)CC1,-14.7%,-6.25%,-8.75%,-21.7%,-3.3%,5.95%
COC(=O)[C@]12CCC(C)(C)C[C@H]1C1=CC[C@@H]3[C@@]4(C)CC[C@H](OC5OC(CO)C(O)C(O)C5OC5OC(CO)C(O)C(O)C5O)C(C)(C)[C@@H]4CC[C@@]3(C)[C@]1(C)CC2 (some centres not stated),89% (active),90.8% (active),91.4% (active),90% (active),90.9% (active),89.5% (active)
CC(C)(C)CNCCCBr,-19.9%,-4.8%,-9.05%,-13.3%,30.8%,8.15%
O=C1OC(c2ccc(O)c(-c3ccccc3)c2)(c2ccc(O)c(-c3ccccc3)c2)c2c(Cl)c(Cl)c(Cl)c(Cl)c21,-16.4%,-18.4%,19.1%,-18.6%,-33.1%,1.45%
COC(=O)C(O)CC1=CC[C@@H]2CC=C[C@H]12 (some centres not stated),27.7%,1.7%,13.7%,3.7%,27.5%,-7.65%
CO/C=C/c1cc2c(cc1Br)OCO2,10.9%,5.15%,25.4%,0.75%,11.4%,12.3%
CC(=O)NC1C(OCC(=O)NC(C)C(=O)NC(CCC(=O)NCCCCCNc2ccc([N+](=O)[O-])c3[nH]c4ccccc4c(=O)c23)C(N)=O)C(O)C(CO)OC1(C)OCc1ccccc1 (configuration not stated),-7.65%,-3.35%,1.05%,21.2%,-12.1%,18.1%
COc1ccc(C)cc1NS(=O)(=O)c1ccccc1,-7.45%,-33.4%,-8.2%,-12.5%,-9.65%,10.4%
CC1(C)CC(=O)c2c([nH]c(=S)c(C#N)c2-c2ccc(Br)cc2)C1,-37.3%,-13.1%,-27.4%,-11.8%,-8.7%,-42.1%
COc1c(Cl)c(Cl)c([N+](=O)[O-])c(Cl)c1Cl,40.4%,30.1%,35.5%,7.65%,37.9%,33.2%
O=P1(c2ccccc2)OCC2=C(c3ccccc3)CC2=C1c1ccccc1 (configuration not stated),16.1%,12.2%,4.7%,10.1%,-2.05%,19.9%
C=C1CCN(c2ccc([N+](=O)[O-])cc2)C1=O,0%,-11.2%,4.05%,-37.6%,10.3%,10.3%
ClC(Cl)(Cl)C(Cl)(Cl)C(Cl)(Cl)Cl,42.1%,14.8%,16%,-19.4%,6.75%,24.3%
O=C(NCCCl)NCC1CCCO1 (configuration not stated),-9.35%,-1.25%,-13.8%,-48.9%,-4.75%,0.15%
C[N+]1(C)C2C=CCC1CSC2 (configuration not stated),4.55%,0.15%,-3.8%,3.65%,2.75%,12.8%
CC12CCC(C/C1=N\N=C(N)N)C2(C)C (configuration not stated),7.55%,-4%,-2.2%,-36.9%,-5.05%,6.2%
CC1=C2CCCCC2(C)C=C(C(=O)O)C1=O (configuration not stated),22.2%,50.5%,18.8%,34.6%,12.2%,23.4%
C/C=C(/c1ccccc1)c1ccc(N(C)C)cc1,2.25%,0.85%,-10.1%,-4.7%,9.2%,4.35%
COc1cccc(NC(=O)CSc2nnc(-c3ccc(NC(C)=O)cc3)o2)c1,-29.2%,-15.5%,-15.3%,6.15%,-25.4%,-16.9%
